High-throughput results deposited in PubChem by several laboratories.
This is a sample that favours compounds with a hit; in the whole collection about 1.1% have one here.
FXIIa inh mix – blocks human factor XIIa in pooled compound mixtures; P00748; purified FXIIa, fluorogenic substrate; inhibition, % at 5 µM; actives 0.2% (n = 62,000);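 note: 0% = enzyme without compound and 100% = no enzyme blank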
BAP1 block – blocks human BAP1 ubiquitin-AMC hydrolysis. Q92560. recombinant BAP1, Ub-AMC hydrolysis fluorescence kinetic; active compounds read low. calls only at 20 µM. actives 0.48% (n = 72,000);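 active = activity remaining at or below 50% of control, provided the compound also passes the data quality filters; inactive = the rest, including low values that fail the filters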;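 note: 100% = DMSO wells rate and 0% = substrate alone blank rate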
C1s inh – blocks human complement C1s protease activity; P09871; purified C1s, fluorogenic AMC substrate, pooled mixtures; mean inhibition % of two 10-compound mixtures (active compounds read high), % at 5 µM (by protocol); actives 0.16% (n = 62,000); AID 538;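 active = inhibition above 20% in each of the two 10-compound mixture wells holding the compound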;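 note: 0% = enzyme wells lacking compound mixture and 100% = no-enzyme blank wells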
Target sequence (P09871 16-437 limits assumed): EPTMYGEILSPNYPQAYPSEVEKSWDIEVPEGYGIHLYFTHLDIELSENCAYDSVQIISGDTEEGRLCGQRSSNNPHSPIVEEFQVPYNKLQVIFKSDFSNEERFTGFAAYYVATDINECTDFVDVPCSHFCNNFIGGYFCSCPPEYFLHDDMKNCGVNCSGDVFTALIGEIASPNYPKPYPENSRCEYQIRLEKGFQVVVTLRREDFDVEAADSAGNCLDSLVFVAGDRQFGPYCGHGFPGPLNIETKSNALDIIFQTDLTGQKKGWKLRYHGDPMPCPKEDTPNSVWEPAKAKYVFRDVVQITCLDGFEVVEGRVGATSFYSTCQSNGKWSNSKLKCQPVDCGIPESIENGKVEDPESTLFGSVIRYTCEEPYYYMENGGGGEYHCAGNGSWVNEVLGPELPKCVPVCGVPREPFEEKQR
Target sequence (P09871 438-688 limits assumed): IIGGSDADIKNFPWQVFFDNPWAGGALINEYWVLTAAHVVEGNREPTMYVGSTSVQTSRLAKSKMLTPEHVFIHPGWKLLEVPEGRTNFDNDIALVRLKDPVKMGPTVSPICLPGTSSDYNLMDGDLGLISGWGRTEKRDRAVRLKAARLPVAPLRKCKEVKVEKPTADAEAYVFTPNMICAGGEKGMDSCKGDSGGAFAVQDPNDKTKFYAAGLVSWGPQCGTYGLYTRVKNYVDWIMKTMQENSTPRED
FXIa inh mix – factor XIa (human) inhibition, mixture screen | actives 0.19% (n = 62,000) | P03951 | AID 680 | inhibition, % at 5 µM | purified FXIa, fluorogenic substrate, pooled mixtures;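 note: each value is inhibition by a whole ten-compound pool holding the compound; 0% = enzyme with no mixture and 100% = wells lacking enzyme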
HePTP inhibitor – inhibitors of human HePTP phosphatase | recombinant HePTP phosphatase activity, OD absorbance | inhibition, % at 20 µM | actives 0.64% (n = 110,000) | AID 521; in the data active = inhibition above about 50%;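 note: plate controls were vehicle for no effect and reference inhibitor for full effect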
Cathepsin G inh – inhibitors of human cathepsin G. P08311. purified enzyme, AMC-tetrapeptide fluorescence, pooled mixtures. inhibition, % at 5 µM (by protocol). actives 0.2% (n = 62,000). AID 581;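 active = inhibition above 20% in each of the two mixture wells holding the compound; inactive = inhibition of 20% or less in either well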;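 note: 0% = enzyme control without mixture and 100% = blank lacking enzyme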
* hit, by the source's call; i = inactive; nt = no result given; + = active, no number. Cut-off read from the data, not from the text of the source, unless noted: active = inhibition above about 20% (passing the limit was not always enough); inactive = the rest.

SMILES	FXIIa inh mix	BAP1 block	C1s inh	FXIa inh mix	HePTP inhibitor	Cathepsin G inh
CN(Cc1cccs1)S(=O)(=O)c1cccs1	-12.4	i	-191.4	-23.1	2.5	-12.5
COc1ccccc1/C=N/NC(=O)c1cc(-c2ccc3ccccc3c2)n[nH]1	nt	nt	nt	nt	11.8	nt
N#CC(c1nc2ccccc2nc1N1CCCCC1)S(=O)(=O)c1ccc(Cl)cc1 (stereo not drawn)	0.6	+	6.4	1.7	2.3	-1.3
O=C(O)c1nn2c(C(F)(F)F)c3c(nc2c1Cl)-c1ccccc1CC3	nt	nt	nt	nt	69.6*	nt
CCOC(=O)c1c(NC(=O)c2cccc(F)c2)sc(C(=O)Nc2cc(C(F)(F)F)ccc2Cl)c1C	nt	nt	nt	nt	-9.2	nt
N#CSc1cnc(NC2CCCCC2)s1	nt	nt	nt	nt	-1.4	nt
O=S(=O)(Nc1ccc2oc(-c3ccc(I)cc3)nc2c1)c1ccccc1	nt	nt	nt	nt	4.8	nt
CC(=O)c1cccc(NC(=O)c2nn3c(C(F)(F)F)c4c(nc3c2Cl)-c2ccccc2CC4)c1	nt	i	nt	nt	nt	nt
CC(=O)Nc1nnc(-c2ccc3c(c2)CCCC3)o1	-11.8	i	-1.3	11.5	5.6	-0.7
Cc1cccc2nc(-c3cccc([N+](=O)[O-])c3)oc(=O)c12	nt	nt	nt	nt	6.1	nt
COc1ccccc1C=C1C(=O)NC(=S)N(c2ccccc2F)C1=O	nt	nt	nt	nt	10.2	nt
Cc1ccc(C(C)C)c(OCC(=O)Nc2ccccc2N2CCN(C)CC2)c1	2.6	i	12.7	3.5	5.7	11.1
CCN(CC)c1ccc(/C=N/N2C(=O)c3ccccc3C2=O)cc1	nt	nt	nt	nt	102.2*	nt
O=C(Nc1cccc([N+](=O)[O-])c1)c1cc(-c2ccco2)nc2ccccc12	nt	nt	nt	nt	103.0*	nt
O=C(NC(C(=O)c1ccccc1)N1CCCC1)c1ccco1 (stereo not drawn)	nt	nt	nt	nt	-5.8	nt
COc1c(Cl)ccc(Cl)c1C(=O)Nc1cccc(Br)c1	nt	nt	nt	nt	-0.2	nt
COc1ccc(Cl)cc1NC(=O)c1cc2nc(-c3ccccc3)cc(C)n2n1	nt	nt	nt	nt	103.3*	nt
Cc1c(C(=O)NC2CCSC2=O)cccc1[N+](=O)[O-] (stereo not drawn)	nt	nt	nt	nt	54.9*	nt
CC(C)COP(=O)(c1ccc(N(C)C)cc1)C(O)c1ccccn1 (stereo not drawn)	47.5*	i	11.7	6.5	3.8	9.3
CC1=C(C(=O)Nc2ccccc2Cl)C(c2ccc([N+](=O)[O-])cc2)NC(=O)N1 (stereo not drawn)	nt	nt	nt	nt	-11.5	nt
O=C(O)CCN1C(=O)/C(=C/c2cn(-c3ccccc3)nc2-c2cccc([N+](=O)[O-])c2)SC1=S	nt	nt	nt	nt	5.7	nt
O=S(=O)(Nc1ccc2c(c1)OCO2)c1ccccc1	nt	nt	nt	nt	-5.8	nt
CCOc1ccc(N2C(=O)NC(=O)/C(=C\c3ccc(Br)o3)C2=O)cc1	nt	nt	nt	nt	93.2*	nt
Nc1nc(-c2ccccc2)cc(N2CCOCC2)n1	nt	nt	nt	nt	105.5*	nt
CS/C(=N\S(=O)(=O)c1ccc(C)cc1)c1ccccc1	nt	nt	nt	nt	2.8	nt
SMILES	FXIIa inh mix	BAP1 block	C1s inh	FXIa inh mix	HePTP inhibitor	Cathepsin G inh
Cc1cc2nc(-c3cc(NC(=O)c4ccco4)ccc3Cl)oc2cc1C	nt	nt	nt	nt	15.1	nt
CCCN1C(=O)C(O)(C2CC(=O)CC(C)(C)O2)c2ccccc21 (stereo not drawn)	22.0*	i	1.1	1.4	-0.5	7.7
COc1ccc(C2=Nn3c(nnc3-c3ccccc3)SC2)cc1OC	2.8	i	-0.2	9.7	10.2	5.6
COc1ccc(S(=O)(=O)N2CCC(C(N)=O)CC2)cc1	-12.1	i	-8.5	30.8*	-13.0	47.9
COc1ccccc1-c1cc(C(=O)NCc2ccc(Cl)cc2)no1	4.3	i	-9.7	3.3	2.5	45.7*
CC1=NN(c2ccc(S(N)(=O)=O)cc2)C(=O)/C1=C\c1ccc2c(c1)OCO2	nt	nt	nt	nt	63.3*	nt
CCCOc1cccc(C(=O)Nc2nc(-c3ccc(F)cc3F)cs2)c1	nt	nt	nt	nt	94.9*	nt
O=C1NC(=O)/C(=C/c2ccc(-c3ccc(O)c(C(=O)O)c3)o2)S1	nt	nt	nt	nt	102.4*	nt
C=CCN1C(=O)/C(=C\c2ccc(-c3cc([N+](=O)[O-])ccc3C)o2)C(=O)NC1=S	nt	nt	nt	nt	101.8*	nt
O=C1NC(=O)N(c2ccccc2)C(=O)/C1=C\c1ccc(Br)o1	nt	nt	nt	nt	68.9*	nt
O=C(N/N=C/C(Br)=C/c1ccccc1)c1cc(-c2ccco2)[nH]n1	nt	nt	nt	nt	102.0*	nt
COc1ccccc1-c1cc(C(=O)NCc2ccccc2)no1	-4.0	i	-22.1	11.4	3.4	51.1*
Cc1cccc(-c2cc3nc4c(c(N5CCC6(CC5)OCCO6)n3n2)CCCC4)c1	5.8	nt	-12.6	9.5	6.1	-5.0
O=C1NC(=S)N(c2ccccc2)C(=O)/C1=C/c1ccc(OCc2ccc(Cl)cc2)cc1	nt	nt	nt	nt	-3.0	nt
COc1cc(C(C)=O)ccc1OC(=O)c1ccc([N+](=O)[O-])cc1Cl	nt	nt	nt	nt	6.0	nt
O=C(O)CCCN1C(=O)/C(=C/c2cn(-c3ccccc3)nc2-c2cccc([N+](=O)[O-])c2)SC1=S	nt	nt	nt	nt	104.1*	nt
